# Screening results (PubChem BioAssay)
# Sm TGR inh – inhibitors of Schistosoma mansoni thioredoxin glutathione reductase. purified TGR, DTNB reduction, TNB absorbance 405 nm. 3% of 360,000 active. Q962Y6. Potency, µM (series often up to 114 µM), for inactives: top-dose activity change, negative = inhibition, actives largely listed as inhibitors; further: on the % scale 0 is the no-effect control and ±100 the full control effect; nearly all actives have a fitted effect of over 60% in size
#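 First, TGR (20 nM dispensed) and NADPH were mixed with compound. Second, a 15 min room-temperature incubation followed. Third, further NADPH and then DTNB were added to start the reaction. Finally, TNB absorbance was monitored kinetically.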
# Pf growth 96h – inhibits malaria parasite growth, 96 h | AID 504834 | 6.9% of 320,000 active | Potency, µM (titrated, usually from 28.7 µM), inactives show at the highest dose activity change, negative = inhibition, actives largely listed as inhibitors | P. falciparum luciferase reporter growth, 96 h; further: on the % scale 0 is the no-effect control and ±100 the full control effect
#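 Parasite growth measured via integrated firefly luciferase reporter in P. falciparum. Infected erythrocytes at 2% hematocrit, 0.05% parasitemia final were treated 96 hours at 37 C under 5% CO2, and luminescence was read.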
# SARS PLP yeast – inhibitors of SARS-CoV papain-like protease in yeast; 0.19% of 330,000 active; Potency, µM (top dose mostly 32.9 µM), for inactives: at the highest dose activity, positive = growth rescue, most hits filed as activators; S. cerevisiae expressing SARS-CoV PLpro, growth rescue; AID 485353; calls by dose curve; further: 0% is about no effect; nearly all actives have a fitted effect of over 55% in size
# Pf growth 48h – P. falciparum growth inhibition at 48 hours (one generation) | Potency, µM (doses to about 28.7 µM), for the others: top-dose activity change, negative = inhibition, most hits filed as inhibitors | P. falciparum luciferase growth in erythrocytes, 48 h | AID 504832 | 5.9% of 310,000 active; further: on the % scale 0 is the no-effect control and ±100 the full control effect
#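 Luciferase-expressing parasites in RBCs, 2% Hct / 0.1% parasitemia final; RPMI 1640 + 0.5% Albumax; 37 C, 5% CO2, one generation; luminescence read-out, lower signal = inhibition.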
# The depositor's hits bear a star; ? = inconclusive; nt = not tested or not shown; [ ] = dose if it differs, or a comment. Hits are enriched below; roughly 12% of the tested compounds scored in any of these assays. Unless noted, the call rests on the fitted dose curve; in most records, active means well fitted curve in the direction sought with a large enough effect; inconclusive means small, poorly fitted or top-dose-only effect, or another doubt; inactive means no such curve, though single readings can be large; an effect the other way counts as inactive or inconclusive. Potency means the concentration at half of the fitted maximal effect.
SMILES,Sm TGR inh,Pf growth 96h,SARS PLP yeast,Pf growth 48h
O=C(NC1CC1)C1C2C3C4CC5C3C5C4C12 (centres undefined),0%,7%,-7%,5.9µM*
Cc1c(C(=O)Nc2nc(-c3ccc(F)cc3)ns2)oc2ccc(Br)cc12,12%,nt,nt,nt
O=[N+]([O-])c1ccc(Cl)cc1Sc1nc2ccccc2o1,-12%,8%,-13%,8.3µM*
CN(C)c1ccc(CNC(=O)c2cnc3sc(N4CCCCCC4)nn3c2=O)cc1,-7%,nt,nt,nt
Cc1cccc(Nc2ncnc3nc[nH]c23)c1,3%,?,?,67%
CCCCC(CC)C(=O)Nc1cc(C(=O)NCCC)ccc1N1CCC2(CC1)CC(c1cccc(Br)c1)=NO2 (centres undefined),0%,2.6µM*,-2%,3.7µM*
O=C(CSc1nc2ccc(NC(=O)CSc3nnnn3Cc3ccccc3)cc2s1)Nc1ccccc1,-2%,?,-14%,13µM*
C/C=C(\C)C(=O)N1CCC(C(=O)c2ccccc2)CC1,1%,20%,0%,-9%[0.00184 µM]
CCCc1nc2sc3ccccc3c(=O)c2c(=O)n1Cc1ccco1,35µM*,-8%,3%,-10%
Cc1ccc(Cn2cc(/C=C(/C#N)C(=O)Nc3cccc(Cl)c3)c3ccccc32)cc1,2%,nt,nt,nt
